Laboratory results as given in PubChem BioAssay AID2662 (National Center for Advancing Translational Sciences (NCATS), 2010).
The campaign covered roughly 290,000 compounds. About 110 (0.038%) were called active. About 3% were inconclusive and are not listed. Calls follow the shape of the dose curve; as a rule, active = well fitted inhibition curve with a large enough effect in the polarisation, with a control signal flat (not every such curve was filed as active); inconclusive = small, poorly fitted or top-dose-only effect, or effect the other way, or a change in a side signal; inactive = no such curve, though single readings can be large or run the other way; the % refers to the polarisation. Shown is part of a subset that was picked to be rich in actives.

These compounds were tested against Histone-lysine N-methyltransferase 2A (Homo sapiens) (UniProt Q03164) (assay: qHTS Fluorescence Polarization Assay for Inhibitors of MLL CXXC domain - DNA interaction). Details: MLL-CXXC / FITC-HOXA9 DNA fluorescence polarization; series mostly up to 115 µM; activity change, negative = inhibition: at the top concentration.
Histone-lysine N-methyltransferase 2A (Homo sapiens), sequence (Q03164 whole entry, looked up, the tested form may be a part): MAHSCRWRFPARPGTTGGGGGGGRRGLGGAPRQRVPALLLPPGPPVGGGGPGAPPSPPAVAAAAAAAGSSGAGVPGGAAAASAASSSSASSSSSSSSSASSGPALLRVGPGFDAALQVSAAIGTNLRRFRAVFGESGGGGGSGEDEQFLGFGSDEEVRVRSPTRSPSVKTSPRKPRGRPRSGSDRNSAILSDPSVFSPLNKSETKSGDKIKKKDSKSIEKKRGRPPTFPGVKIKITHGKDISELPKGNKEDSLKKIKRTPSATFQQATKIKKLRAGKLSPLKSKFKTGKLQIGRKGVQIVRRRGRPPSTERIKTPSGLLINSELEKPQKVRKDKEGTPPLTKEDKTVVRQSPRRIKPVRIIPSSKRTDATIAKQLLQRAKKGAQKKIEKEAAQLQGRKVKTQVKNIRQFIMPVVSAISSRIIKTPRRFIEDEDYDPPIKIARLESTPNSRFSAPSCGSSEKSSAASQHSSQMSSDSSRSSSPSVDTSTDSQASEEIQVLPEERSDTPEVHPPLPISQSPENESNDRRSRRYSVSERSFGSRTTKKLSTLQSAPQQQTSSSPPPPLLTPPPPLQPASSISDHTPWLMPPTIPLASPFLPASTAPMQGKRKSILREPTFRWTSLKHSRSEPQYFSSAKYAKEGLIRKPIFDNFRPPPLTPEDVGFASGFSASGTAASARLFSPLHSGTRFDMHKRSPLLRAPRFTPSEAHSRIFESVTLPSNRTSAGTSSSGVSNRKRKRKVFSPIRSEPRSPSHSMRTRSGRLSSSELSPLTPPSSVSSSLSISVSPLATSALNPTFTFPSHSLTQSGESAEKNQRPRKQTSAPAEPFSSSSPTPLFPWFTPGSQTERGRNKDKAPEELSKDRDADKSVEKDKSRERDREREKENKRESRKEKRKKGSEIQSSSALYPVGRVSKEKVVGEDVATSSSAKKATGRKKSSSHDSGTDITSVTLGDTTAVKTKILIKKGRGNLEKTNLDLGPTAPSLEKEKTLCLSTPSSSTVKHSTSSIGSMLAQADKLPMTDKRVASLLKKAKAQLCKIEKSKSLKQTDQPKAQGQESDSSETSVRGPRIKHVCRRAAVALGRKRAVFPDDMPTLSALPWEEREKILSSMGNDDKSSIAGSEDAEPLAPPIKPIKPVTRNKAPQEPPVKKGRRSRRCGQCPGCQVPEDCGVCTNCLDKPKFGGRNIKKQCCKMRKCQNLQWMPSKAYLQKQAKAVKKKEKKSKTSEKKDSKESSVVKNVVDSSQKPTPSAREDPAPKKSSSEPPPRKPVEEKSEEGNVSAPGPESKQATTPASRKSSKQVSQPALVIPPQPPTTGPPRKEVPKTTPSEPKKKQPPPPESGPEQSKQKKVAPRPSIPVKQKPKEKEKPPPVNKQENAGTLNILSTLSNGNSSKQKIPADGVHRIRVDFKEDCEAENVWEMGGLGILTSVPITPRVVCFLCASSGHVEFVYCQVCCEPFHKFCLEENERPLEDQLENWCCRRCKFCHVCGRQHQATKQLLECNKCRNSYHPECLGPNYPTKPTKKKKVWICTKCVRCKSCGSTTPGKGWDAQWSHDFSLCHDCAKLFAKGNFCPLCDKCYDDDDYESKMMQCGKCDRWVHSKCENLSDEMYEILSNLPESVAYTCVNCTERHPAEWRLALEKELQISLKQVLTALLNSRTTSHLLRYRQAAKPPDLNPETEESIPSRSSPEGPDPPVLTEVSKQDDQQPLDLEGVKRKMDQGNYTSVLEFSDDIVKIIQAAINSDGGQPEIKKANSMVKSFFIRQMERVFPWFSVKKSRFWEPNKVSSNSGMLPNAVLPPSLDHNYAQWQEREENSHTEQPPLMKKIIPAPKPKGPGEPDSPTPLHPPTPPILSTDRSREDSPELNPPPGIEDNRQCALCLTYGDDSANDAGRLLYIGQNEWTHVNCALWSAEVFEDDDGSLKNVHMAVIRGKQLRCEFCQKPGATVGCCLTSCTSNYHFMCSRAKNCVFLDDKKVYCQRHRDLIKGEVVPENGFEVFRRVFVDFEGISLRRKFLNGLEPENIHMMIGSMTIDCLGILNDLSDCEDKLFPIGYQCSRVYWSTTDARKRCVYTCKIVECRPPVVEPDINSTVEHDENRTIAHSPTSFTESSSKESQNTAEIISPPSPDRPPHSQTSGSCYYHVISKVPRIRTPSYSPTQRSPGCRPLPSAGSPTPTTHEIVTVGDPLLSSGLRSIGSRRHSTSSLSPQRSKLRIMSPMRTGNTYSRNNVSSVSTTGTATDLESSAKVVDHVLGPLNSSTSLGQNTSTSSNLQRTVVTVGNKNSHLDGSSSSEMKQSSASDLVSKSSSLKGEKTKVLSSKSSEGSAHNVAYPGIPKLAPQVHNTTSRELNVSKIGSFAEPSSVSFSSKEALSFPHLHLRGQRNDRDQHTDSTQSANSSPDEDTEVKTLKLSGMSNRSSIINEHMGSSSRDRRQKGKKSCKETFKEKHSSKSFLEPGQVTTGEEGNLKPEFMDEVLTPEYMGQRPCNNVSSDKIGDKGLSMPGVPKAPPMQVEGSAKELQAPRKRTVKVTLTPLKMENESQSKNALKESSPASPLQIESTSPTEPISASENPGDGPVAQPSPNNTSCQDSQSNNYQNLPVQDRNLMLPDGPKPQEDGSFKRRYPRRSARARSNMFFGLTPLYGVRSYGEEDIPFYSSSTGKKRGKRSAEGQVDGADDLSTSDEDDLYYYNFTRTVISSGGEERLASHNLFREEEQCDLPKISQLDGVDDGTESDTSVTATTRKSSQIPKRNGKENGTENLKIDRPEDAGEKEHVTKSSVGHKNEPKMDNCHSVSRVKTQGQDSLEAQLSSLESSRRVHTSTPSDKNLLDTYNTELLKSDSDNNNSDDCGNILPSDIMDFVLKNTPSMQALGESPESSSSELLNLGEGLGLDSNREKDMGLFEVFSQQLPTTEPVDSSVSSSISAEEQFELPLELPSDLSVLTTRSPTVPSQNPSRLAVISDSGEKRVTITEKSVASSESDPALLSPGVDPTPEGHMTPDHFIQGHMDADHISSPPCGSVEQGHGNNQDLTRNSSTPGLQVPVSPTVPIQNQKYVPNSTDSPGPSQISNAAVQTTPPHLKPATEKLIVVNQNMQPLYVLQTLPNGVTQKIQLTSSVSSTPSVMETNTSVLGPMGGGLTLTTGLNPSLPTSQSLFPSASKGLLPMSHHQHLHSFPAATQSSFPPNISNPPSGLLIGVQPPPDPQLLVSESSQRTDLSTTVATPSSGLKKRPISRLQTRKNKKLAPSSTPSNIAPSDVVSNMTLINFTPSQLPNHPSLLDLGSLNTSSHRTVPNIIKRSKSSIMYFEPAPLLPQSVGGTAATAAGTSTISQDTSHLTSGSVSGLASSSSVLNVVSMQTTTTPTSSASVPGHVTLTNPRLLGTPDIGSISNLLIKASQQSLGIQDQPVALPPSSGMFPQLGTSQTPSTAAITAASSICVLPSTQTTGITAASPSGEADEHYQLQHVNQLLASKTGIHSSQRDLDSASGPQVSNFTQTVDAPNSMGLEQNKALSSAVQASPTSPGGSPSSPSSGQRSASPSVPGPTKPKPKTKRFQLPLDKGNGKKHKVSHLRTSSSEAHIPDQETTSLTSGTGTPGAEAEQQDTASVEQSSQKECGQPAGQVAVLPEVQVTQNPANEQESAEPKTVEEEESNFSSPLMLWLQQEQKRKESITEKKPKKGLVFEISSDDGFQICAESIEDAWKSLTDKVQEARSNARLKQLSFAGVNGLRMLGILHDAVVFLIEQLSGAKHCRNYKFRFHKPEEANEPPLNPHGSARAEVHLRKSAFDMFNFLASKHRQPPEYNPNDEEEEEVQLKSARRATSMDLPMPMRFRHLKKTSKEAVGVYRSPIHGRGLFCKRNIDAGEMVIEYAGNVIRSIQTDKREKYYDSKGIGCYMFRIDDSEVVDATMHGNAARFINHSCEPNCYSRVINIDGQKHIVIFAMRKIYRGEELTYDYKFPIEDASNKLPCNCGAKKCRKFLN
Method in brief: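 Steps: dispense CXXC domain solution (7 uM) → pin compounds or unlabeled HOX-A9 DNA control → 5 min ambient → add FLSN-HOX-A9 solution (50 nM) → spin → 30 min ambient → fluorescence polarization. Tris pH 7.5/NaCl/DTT/BSA buffer.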

Activity change, negative = inhibition, inactive:
CCOc1cc(C(=O)O)ccc1OCCOc1ccccc1 3.09%
O=C(CCS(=O)(=O)c1ccc2c(c1)NC(=O)CS2)NCc1ccccc1Cl 3.07%
Cc1c(CN2CCC(n3nccc3NC(=O)CCc3ccccc3)CC2)cnn1C 6.67%
Cc1csc(NC(=O)CSc2nc(=O)cc(N)n2-c2ccc(F)cc2)n1 1.97%
COc1ccc(NC(=S)N2CCC(NC(=O)c3cccc(F)c3)CC2)cc1 5.04%
[2H]C(CCOS(N)(=O)=O)c1ccccc1 (stereo not drawn) -2.68%
O=CN1CCN(C(=O)c2ccc(Br)o2)CC1 6.07%
C=CC1(C)CC(=O)C2(O)C(C)(O1)C(OC(C)=O)C(O)C1C(C)(C)CCC(O)C12C (stereo not drawn) 2.28%
Cc1cc(C)cc(OCC(=O)Nc2cc(NC(=O)COc3cc(C)cc(C)c3)cc(C(=O)O)c2)c1 -18.7%
CCN(CC)CCCNC(=S)N(CCO)Cc1cc2cc3c(cc2[nH]c1=O)OCO3 1.28%
O=C(NCCCN1CCCCC1)C1CC(=O)N(CCc2ccccc2)C1 (stereo not drawn) 3.45%
Cc1ccc(NS(=O)(=O)c2c(C)[nH]c(C)c2C(=O)N2CCCCC2)c(C)c1 1.83%
CCCCC(=O)Nc1c2c(nn1-c1ccc([N+](=O)[O-])cc1)CS(=O)(=O)C2 21.7%
C[C@H](C(=O)CC(=O)OC(C)(C)C)[C@H](O)c1ccc(C(F)(F)F)cc1 5.01%
COc1ccc2cc(S(=O)(=O)Nc3ccccn3)ccc2c1 0.793%
CC(C)CNC(=O)C(=O)NCC(c1ccc2c(c1)OCO2)N1CCOCC1 (stereo not drawn) -11.6%
COc1cccc(OCC(O)CNC(=O)c2oc3c(C)c(C)ccc3c2C)c1 (stereo not drawn) 1.3%
COc1ccc(NS(=O)(=O)c2cc(C(=O)Nc3ccccc3C(=O)O)ccc2C)cc1 -16.7%
Cc1ccc(OCC(=O)Nc2ccc(C(=O)O)cc2NC(=O)COc2ccc(C)c(C)c2)cc1C 16.9%
CCn1nc(C)c(CNC(=O)C2CCC(=O)N(Cc3cccc(F)c3)C2)c1C (stereo not drawn) 0.542%
Cc1ccc(C(C(=O)NCC2CCCO2)N(C(=O)c2snc(C(N)=O)c2N)c2ccc(C(C)C)cc2)o1 (stereo not drawn) 5.15%
CCCc1cc(C(=O)N2CCCC(CO)(CCCc3ccccc3)C2)n(C)n1 (stereo not drawn) 3.59%
CCOc1ccc(S(=O)(=O)N2CCCC(C(=O)N3CCC(C(N)=O)CC3)C2)cc1Cl (stereo not drawn) 2.08%
CN1C(=O)CN2CCc3ccccc3C2c2cc(Cl)ccc21 (stereo not drawn) 6.84%
COCCC(=O)N1CCC(Oc2ccc(C(=O)NCc3ccon3)cc2)CC1 -13.7%
CC1CCC(NS(=O)(=O)c2ccc3c(c2)CC(=O)N3)CC1 (stereo not drawn) 5.85%
C/C(=N\NC(=O)c1ccoc1C)c1ccccc1O 21.1%
CC(=O)NC1CCN(CC(=O)Nc2nccs2)CC1 1.35%
OCC(CO)NC1C[C@](O)(CO)[C@@H](O)[C@H](O)[C@H]1O (stereo partly drawn) -1.18%
CC(=O)N(CC(O)CO)c1c(I)c(C(=O)NCC(O)CO)c(I)c(C(=O)NCC(O)CO)c1I (stereo not drawn) 3.35%
COc1ccc(S(=O)(=O)Nc2c(C)n(C)n(-c3ccccc3)c2=O)cc1 -7.65%
O=C(CCn1nnc2ccccc21)OCC(=O)c1ccc([N+](=O)[O-])cc1 -0.286%
COc1ccc(N(CC(=O)Nc2cc(OC)cc(OC)c2)S(=O)(=O)c2c(C)n[nH]c2C)cc1 -2.83%
O=C(NCCc1ccccn1)c1nc(Cn2cc([N+](=O)[O-])cn2)no1 0.842%
CCC(C)(C)n1nnnc1C(c1ccc(OC)c(OC)c1)N1CCN(C(=O)c2ccco2)CC1 (stereo not drawn) 4.14%
COc1cc([N+](=O)[O-])cc([N+](=O)[O-])c1NC(=O)N1CCOCC1 -1.05%
CCC1CCCCN1C(=S)Nc1ccc(S(=O)(=O)Nc2ncccn2)cc1 (stereo not drawn) 11%
O=C(O)c1ccc(S(=O)(=O)N2CCOCC2)o1 1.09%
